Most compounds without a hit are left out; they make up all but 2.3% or so of the library.
FUS suppressor: FUS proteinopathy suppression in yeast; Potency, µM (highest dose often 76.6 µM), hits mostly activators; 390,000 compounds, 0.24% hits; S. cerevisiae FUS-expressing, growth rescue, OD600, 24 h; further: nearly all actives have a fitted effect of over 55% in size
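Restored growth of FUS-toxic S. cerevisiae, read as 600 nm absorbance after 24 h at 30C in galactose medium (starting OD 0.005). Controls CP55940 and DMSO.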
pAkt inh: Akt phosphorylation inhibition; AID 651550; activity change, % for hits at 50 µM; 360,000 compounds, 0.32% hits; Neuro2A IGF-stimulated pAkt S473 HTRF, 20 min; active compounds read low; in the data active means activity change below about -80%; inconclusive means mostly about -51% to -80%
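Neuro2A cells (4,500/well, DMEM with 0.5% FBS) were treated with compound at a single 50 µM final concentration, stimulated with 6 nM IGF for 20 min at 37 °C, and lysed. Phospho-Akt Ser473 was read by HTRF as 665/615 ratio ×10^4.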
Abeta rescue: restores growth of yeast expressing A-beta42 peptide; yeast expressing A-beta42, growth rescue, OD600, 48 h; response scale: 0% DMSO, 100% iron-clioquinol control; 410,000 compounds, 0.063% hits; Potency, µM (top dose mostly 46.1 µM), hits mostly activators; further: nearly all actives have a fitted effect of over 55% in size
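Yeast growth medium received pinned compounds, then yeast cells expressing toxic A-beta were added; plates incubated at 30 C for 48 hr. Growth read as absorbance at 600 nm, normalized to DMSO and equimolar FeCl3 plus clioquinol controls.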
aSyn rescue: inhibitors of alpha-synuclein toxicity in yeast. Yeast expressing alpha-synuclein, growth rescue, BacTiter-Glo, 24 h. Potency, µM (titrated, usually from 46.1 µM), usual class: activators. 370,000 compounds, 0.14% hits; further: nearly all actives have a fitted effect of over 65% in size
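Screening used galactose-induced yeast with toxic alpha-synuclein levels, exposed to compound for 24 hr at 30 deg C. Cell growth, read with BacTiter-Glo luminescence, gave the measured signal.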
TDP43 rescue: TDP-43 toxicity inhibition in yeast; TDP-43 expressing yeast growth rescue, BacTiter-Glo, 24 h; Potency, µM (top dose mostly 46.1 µM), actives largely listed as activators; 410,000 compounds, 1.8% hits; AID 652104; further: nearly all actives have a fitted effect of over 50% in size
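Cell-based yeast growth screen: TDP-43 expression induced in galactose, inoculum OD600=0.02 after raffinose pregrowth to mid-log. Read-out BacTiter-Glo luminescence at 24 hr, 30 deg C; inhibition of toxicity seen as signal increase.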
A number is an active result; ! = a repeat was not active; [ ] = another dose, or the depositor's remark. Unless noted, the call rests on the fitted dose curve; in most records, active means well fitted curve in the direction sought with a large enough effect; inconclusive means small, poorly fitted or top-dose-only effect, or another doubt; inactive means no such curve, though single readings can be large; an effect the other way counts as inactive or inconclusive.

For Cc1ccc(N2CCN(C(=O)c3nn(C)c4c3CS(=O)(=O)c3ccccc3-4)CC2)c(C)c1 the results were FUS suppressor 22µM!, pAkt inh inactive, Abeta rescue inactive, aSyn rescue inactive and TDP43 rescue inconclusive.
`Cc1cc(S(=O)(=O)Nc2ccc3[nH]c(=O)sc3c2)ccc1F` gave FUS suppressor inactive, Abeta rescue inactive and TDP43 rescue inactive.
Screening Cc1ccc(/C(N)=N/OC(=O)Cc2ccccc2)cc1 returned FUS suppressor inactive, pAkt inh inactive, Abeta rescue inactive, aSyn rescue inactive and TDP43 rescue inactive.
O=C(Nc1ccccc1)c1cc(C2CCCN(C(=O)OCc3ccccc3)C2)on1 (configuration not stated) was read as FUS suppressor inactive, pAkt inh inactive, Abeta rescue inactive, aSyn rescue inactive and TDP43 rescue 35µM.
Cc1ccc(C(C)C)c(OCC(=O)Nc2cccc(-c3nc4ncccc4o3)c2)c1 was read as FUS suppressor inactive, Abeta rescue inactive and TDP43 rescue 22µM.
Screening CCOC(=O)CSc1nnc2c3ccccc3n(C)c2n1 returned FUS suppressor inactive, pAkt inh inactive, Abeta rescue inactive, aSyn rescue inactive and TDP43 rescue 13µM.
Screening CC(C)c1ccc(Nc2ncnc3c2nc2n3CCCC2)cc1 returned FUS suppressor inactive, Abeta rescue inactive and TDP43 rescue 14µM.
`CSc1nnc2c3cc(F)ccc3n(C)c2n1` gave FUS suppressor inactive, pAkt inh inactive, Abeta rescue inactive, aSyn rescue 2.82µM and TDP43 rescue 6.31µM.
For CCCn1cc(S(=O)(=O)c2cccc(Cl)c2)c(=O)c2cc(F)c(N3CCOCC3)cc21 the results were FUS suppressor inactive, Abeta rescue inactive and TDP43 rescue inactive.
Screening COCCCN1C(=O)c2[nH]nc(-c3ccccc3O)c2C1c1ccc(OC)cc1 (configuration not stated) returned FUS suppressor inactive, Abeta rescue inactive and TDP43 rescue inactive.
`NC(=O)Nc1ccc(C(=O)OCC(=O)c2c[nH]c3ccccc23)cc1` gave FUS suppressor inactive, pAkt inh inactive, Abeta rescue inactive, aSyn rescue inactive and TDP43 rescue inactive.
Screening O=C(Nc1cccn(Cc2c(Cl)cccc2Cl)c1=O)c1c(Cl)cccc1Cl returned FUS suppressor inactive, pAkt inh inactive, Abeta rescue inactive, aSyn rescue inactive and TDP43 rescue 10µM.
`COc1ccc(-c2csc(-c3nc(-c4ccc(Br)s4)cs3)n2)cc1F` gave FUS suppressor inactive, Abeta rescue inactive and TDP43 rescue inactive.
COc1ccc(-c2nc(CSCC(=O)N3CCN(c4ccccc4F)CC3)c(C)o2)cc1 was read as FUS suppressor inconclusive, Abeta rescue inactive and TDP43 rescue inactive.
Screening CS(=O)(=O)N(CC(=O)Nc1ccc2c(c1)OCO2)Cc1ccccc1 returned FUS suppressor inactive, pAkt inh inactive, Abeta rescue inactive, aSyn rescue inactive and TDP43 rescue inactive.
For CC(=O)OC(C)(C)C1Cc2cc3ccc(=O)oc3cc2O1 (configuration not stated) the results were FUS suppressor inactive, pAkt inh inactive, Abeta rescue inactive, aSyn rescue inactive and TDP43 rescue inactive.
`COc1cccc(-c2nn(C)c3sc(C(=O)N4CCN(c5cccc(C(F)(F)F)c5)CC4)cc23)c1` gave FUS suppressor inconclusive, Abeta rescue inactive and TDP43 rescue inactive.
O=C(Nc1nnc(-c2ccc3c(c2)CCCC3)o1)c1ccc(Cl)cc1Cl was read as FUS suppressor inactive, pAkt inh inactive, Abeta rescue inconclusive, aSyn rescue inconclusive and TDP43 rescue 3.98µM.
For N#C/C(=C\c1ccc(Cl)cc1)c1nc2ncccc2[nH]1 the results were FUS suppressor inactive, pAkt inh -105%, Abeta rescue inactive, aSyn rescue inconclusive and TDP43 rescue inactive.
For NC(=O)c1ccsc1NC(=O)COC(=O)Cc1ccccc1[N+](=O)[O-] the results were FUS suppressor inactive, pAkt inh inactive, Abeta rescue inactive, aSyn rescue inactive and TDP43 rescue inactive.
`COC(=O)c1cccc(NC(=O)CSc2nnc(COc3ccccc3)n2C)c1` gave FUS suppressor inactive, pAkt inh inactive, Abeta rescue inactive, aSyn rescue inactive and TDP43 rescue inactive.
Screening Cc1ccc(NC(=O)C(=O)NCC(c2ccc3c(c2)OCO3)N2CCN(c3ccccc3)CC2)cc1 (configuration not stated) returned FUS suppressor inactive, Abeta rescue inactive and TDP43 rescue inactive.
For COc1ccc(Nc2nc(-c3cccs3)cs2)c(OC)c1 the results were FUS suppressor inactive, Abeta rescue inactive and TDP43 rescue 12.6µM.
For CCOC(=O)c1cccc(NC(=O)c2cc3c(=O)n(Cc4cccnc4)ccc3nc2C)c1 the results were FUS suppressor inactive, Abeta rescue inactive and TDP43 rescue inactive.
Cc1nc2nncn2c(NCc2ccc(F)cc2)c1C was read as FUS suppressor inactive, Abeta rescue inactive and TDP43 rescue inactive.
For Cc1ccccc1NC(=O)CN1CCN(c2nc(-c3ccccc3)cs2)CC1 the results were FUS suppressor inactive.
COC(=O)CSC1=NS(=O)(=O)c2ccccc21 was read as pAkt inh inactive, Abeta rescue inactive, aSyn rescue inconclusive and TDP43 rescue inconclusive.
For CC(=O)Nc1ccc(S(=O)(=O)NCc2cccn2Cc2cccc(C)c2)cc1 the results were FUS suppressor inactive, Abeta rescue inactive and TDP43 rescue inactive.
Screening COc1ccc(O)c(-c2cc(-c3ccc(F)cc3)n[nH]2)c1 returned FUS suppressor inactive, pAkt inh inactive, Abeta rescue inactive, aSyn rescue inactive and TDP43 rescue inconclusive.
For O=C(CSc1nc2ccc([N+](=O)[O-])cc2s1)NCC1CCCO1 (configuration not stated) the results were FUS suppressor inactive, pAkt inh inactive, Abeta rescue inactive, aSyn rescue inactive and TDP43 rescue inactive.
Screening CCCc1cc(=O)[nH]c(-n2[nH]c3c(c2=O)CCCC3)n1 returned FUS suppressor inactive, pAkt inh inactive, Abeta rescue inconclusive, aSyn rescue 25.1µM and TDP43 rescue inactive.
Screening CCCCc1nc2cc(C(=O)N3CCCC(OCCC)C3)ccc2o1 (configuration not stated) returned FUS suppressor inactive, pAkt inh inactive, Abeta rescue inactive, aSyn rescue inactive and TDP43 rescue 14.1µM.
CCOC(=O)c1ccccc1NS(=O)(=O)c1ccc(N2CCCCS2(=O)=O)cc1 was read as FUS suppressor inactive, Abeta rescue inactive and TDP43 rescue inactive[9.22 µM].
Screening c1ccc(-c2csc(-n3cnnn3)n2)cc1 returned FUS suppressor inactive, pAkt inh inactive, Abeta rescue inactive, aSyn rescue inactive and TDP43 rescue 11µM.
